# Test results published in paper PMC5540273 (PLoS ONE, 2017).
# System: PAK6
# Details: concentration: 1 μM,replicates: in singlicate; n = 1
# 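Also: KINOMEscan kinase panel screen.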
row,SMILES,%Inh [%]
1,COC(=O)Nc1nc2cc(Oc3ccc(NC(=O)Nc4cc(C(F)(F)F)ccc4Cl)cc3)ccc2[nH]1.Cl [GW697465],0
2,CS(=O)(=O)c1cccc(CNc2nc(Nc3ccc4c(c3)[C@@H]3C[C@@H]4CNC3=O)ncc2C(F)(F)F)c1,18
3,COc1cccc(C2=C(Nc3cccc(Cl)c3)C(=O)NC2=O)c1 [SB-341556],0
4,Cc1ccc2c(-c3ccnc(Nc4ccc(C(F)(F)F)cc4)n3)cnn2n1 [GW819776],0
5,CN1CCN(CCNc2nc3cc(Oc4ccc(NC(=O)Nc5cc(C(F)(F)F)ccc5F)cc4)ccc3[nH]2)CC1.Cl.Cl [GW768504],0
6,COc1cc2c(Nc3ccc(NC(=O)c4ccccc4)cc3)ncnc2cc1OCCCN1CCOCC1 [GSK301329],5
7,COc1cccc(OC)c1C(=O)Nc1cccc(-c2nn3ccccc3c2-c2ccnc(Nc3cccc(F)c3)n2)c1 [GSK361065],24
8,Cc1cccc(-c2nc(Nc3ccncc3)c3sccc3n2)n1 [GW869641],11
9,C[C@@H](Oc1cc(-n2cnc3cc(-c4cnn(C)c4)ccc32)sc1C(N)=O)c1ccccc1Cl [GSK580432],2
10,Cn1ccc2ncnc(Oc3ccc(NC(=O)Nc4cnn(C(C)(C)C)c4)c(Cl)c3)c21,19
11,Cn1ccc2ncnc(Oc3ccc(NC(=O)Nc4ccnc(C(F)(F)F)c4)c(Cl)c3)c21,0
12,C[C@@H](Oc1cc(-n2cnc3cc(-c4ccncc4)ccc32)sc1C(N)=O)c1ccccc1Cl [GSK479719],5
13,c1ccc(Oc2ccc(Nc3ccnc4ccc(-c5ccccn5)cc34)cc2)cc1 [GW407034],0
14,COC(=O)c1cccc(NC(=O)NC2CCN(c3ccnc(NCc4ccc(F)cc4)n3)CC2)c1 [GSK1379860],0
15,COc1cccc(CNC(=O)NC2CCN(c3ccnc(Nc4cc(OC)c(OC)c(OC)c4)n3)C2)c1 (stereo not shown) [GSK1379765],0
16,Cn1ccc2ncnc(Oc3ccc(NC(=O)Nc4cccc(C(F)(F)F)c4)c(Cl)c3)c21,1
17,O=C(NCC1CC1)c1ccc(-c2cc(C(=O)NC3CC3)ccc2F)cc1 [GW810445],0
18,O=c1[nH]cc(-c2ccc(O)cc2)c2sc(-c3ccncc3)cc12 [GSK1033723],4
19,Cn1ccc2ncnc(Oc3ccc(NC(=O)Nc4cncc(C(F)(F)F)c4)c(Cl)c3)c21,0

row,SMILES,%Inh [%]
1,Cc1ccc(Nc2ccnc(Nc3ccc4c(c3)CS(=O)(=O)C4)n2)cc1O.Cl [GW579362],28
2,N#Cc1cccc(C(=O)NC2CCN(c3ccnc(Nc4ccc(F)cc4)n3)C2)c1 (stereo not shown) [GSK1379708],27
3,C[C@@H]1CNc2c(sc3ccc4nc(-c5ccc(O)cc5)ccc4c23)C(=O)N1,17
4,C[C@@H]1CNc2c(sc3ccc4nc(-c5ccncc5)ccc4c23)C(=O)N1,9
5,Cl.Nc1n[nH]c2cc(-c3ccccn3)ccc12 [GSK2189892],2
6,CCNCC(Cc1ccccc1)NC(=O)c1cc(Br)c(-c2ccnc3[nH]ccc23)s1.Cl.Cl (stereo not shown) [GSK1383280],60
7,CN(c1ccc2c(c1)nc(NCc1ccc(F)cc1)n2C)c1ccnc(Nc2ccc(CS(C)(=O)=O)cc2)n1.Cl [GW813244],0
8,COc1cc2ncn(-c3cc(OCC4CCCCC4)c(C(N)=O)s3)c2cc1OC [GSK204559],0
9,O=C(Nc1ccc(Oc2ccc3nc(NC(=O)C4CC4)cn3n2)c(F)c1)c1cccn(-c2ccccc2)c1=O,0
10,Cl.Cl.NC[C@H](CC1CCCCC1)NC(=O)c1ccc(-c2ccnc3[nH]ccc23)s1 [GSK1581428],62
11,CSc1nccc(-c2c(-c3ccc(F)cc3)ncn2CCCN2CCOCC2)n1.Cl [SB-217146],0
12,CCOC(=O)N1CCC(n2cnc(-c3ccc(F)cc3)c2-c2ccnc(N)n2)CC1 [SB-219952],6
13,CS(=O)(=O)Nc1ccc(-c2ccnc3[nH]ccc23)cc1 [GSK993273],11
14,O=C(Nc1cccc(C(F)(F)F)c1)c1cccc(Oc2ccc3nccn3n2)c1,1
15,O=C(NOCC1CC1)c1cc(Br)c(F)c(F)c1Nc1ccc(I)cc1Cl,0
16,CC(C)c1nc(-c2cccc(NS(=O)(=O)c3ccccc3)c2)c(-c2ccnc(Nc3ccc4c(c3)CN(C)CC4)n2)s1 [GSK1649598],10
17,OCCn1cc(-c2cnc3nnn(Cc4ccc5ncccc5c4)c3n2)cn1,0
18,O=C(Nc1n[nH]c2cc(-c3ccco3)ccc12)C1CC1 [SB-737447],0
